PubChem BioAssay
Several values for one entry are separate records, joined by “and”; a condition that tells them apart may be missing. Equal entries are not always repeated. Inconclusive results are not listed. Activity calls are given as the source filed them.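 Rule for the calls, unless noted: active = normalized viability below 100% at a tested concentration; inactive = the rest.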

What was measured:
[1] = EMT-state selective cytotoxicity in co-culture – imaging, PC-3E GFP, TEM4-18 mCherry, primary screen (AID 1345086;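 active = compounds killing one labelled cell type while sparing the other, by normalised counts and ratio limits, not self-fluorescent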;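 for all read-outs here: cells exposed to compound for 72 h before imaging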;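 for red/green cell ratio (normalised): normalised mesenchymal count divided by normalised epithelial count so high means epithelial killing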); details: PC-3E GFP / TEM4-18 mCherry co-culture, imaging cell counts, at 1 µM; for red/green cell ratio (normalised): actives lie on both sides, counts scaled to control wells, 1 = unselective
[2] = test system: Aerobactin synthetase IucA (Klebsiella pneumoniae); assay: inhibition of K. pneumoniae IucA enzyme – biochemical, Tocris library, absorbance (AID 1345561; call rule not given here;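 note: 100% = enzyme without compound and 0% = no enzyme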); details: purified IucA enzyme assay, absorbance (OD) read-out; stronger effect = lower value;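 tested at 8 µM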
[3] = viability loss in pontine glioma line – cell-based, SU-DIPG-XVII, MIPE5.0, CellTiter-Glo, qHTS, dose response (AID 1347060; cut-off not given, nearly all actives have AC50 up to about 26 µM;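 for AC50: cells exposed to compound for 48 hours before viability readout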); details: CellTiter-Glo ATP luminescence
[4] = viability loss in pontine glioma line – cell-based, SU-DIPG-XIII, MIPE5.0, CellTiter-Glo, qHTS, dose response (AID 1347064; cut-off not given, nearly all actives have AC50 up to about 23 µM;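 for AC50: cells exposed to compound for 48 hours before the viability read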); details: CellTiter-Glo ATP luminescence
[5] = viability loss in pontine glioma line – cell-based, SU-DIPG-XXV, MIPE5.0, CellTiter-Glo, qHTS, dose response (AID 1347065; cut-off not given, nearly all actives have AC50 up to about 26 µM;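 note: cells exposed to compound for 48 hours before ATP readout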); details: CellTiter-Glo ATP luminescence
[6] = growth inhibition of DIPG cells – cell-based, MIPE4.0 library, CellTiter-Glo luminescence, qHTS (AID 1347066; cut-off not given, nearly all actives have AC50 up to about 30 µM;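 note: cells exposed to compound for 48 hours before readout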); details: SU-DIPG-VI viability, CellTiter-Glo ATP luminescence
[7] = chitosan synthesis blockers in C. neoformans – flow cytometry, Cibacron Brilliant Red staining (AID 1347148; call rule not given here;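 note: compound exposure lasted three days at 37 degrees C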); details: Cryptococcus neoformans chitosan, stronger effect = lower value; at 10 µM unless noted
[8] = compounds altering HSF1 focus formation in cells – imaging, Selleck Cancer Library (AID 1347162; in the data active = plate-normalised HSF1 focus index below about 0.46); details: human cells, HSF1 nuclear foci imaging, at 10 µM; SSMD: measured here: HSF1 foci SSMD mean; cell count: measured here: cell number; plate-normalised HSF1 focus index: stronger effect = lower value
[9] = blockers of cellular phospholipid synthesis – cell-based, LOPAC library, screen 4, primary screen (AID 1347384; call rule not given here); details: animal cells, phospholipid biosynthesis inhibition screen; at 10 µM
[10] = MELAS cybrid and Rieske KO viability enhancers – cell-based, MELAS cybrids, Rieske KO mouse fibroblasts, CellTiter-Glo, primary screen (AID 1508586;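 active = mean z-score across replicates of 1.96 or higher in either the MELAS or the Rieske mutant cell line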;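 note: z relative to plate mean and SD of compound and empty wells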); details: low glucose
[11] = drug combination growth inhibition, ovarian cancer – cell-based, oncology-focused library, rucaparib conditional, profiling panel (AID 1508598); details: patient-derived ovarian cancer cells, CellTiter-Glo viability, 144 h, stronger effect = lower value
[12] = modulation of C. elegans fzo-1 (AID 1259413; call rule not given here;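 note: fzo-1 mutant C. elegans worms in liquid wells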); details: C. elegans fzo-1 modulator screen, mean read-out; stronger effect = higher value
[13] = viability loss with induced miR-34 in A549 – imaging, A549 dox-inducible miR-34, nuclei and caspase counts, primary screen (AID 1347080;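 active = compounds whose cell count with miR-34 switched on is under 0.7 times the count with it off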); details: A549 miR-34 inducible, Hoechst nuclei count, 48 h
[14] = viability loss in pontine glioma line – cell-based, SU-DIPG-XIII, MIPE4.0, CellTiter-Glo, qHTS, dose response (AID 1347061; cut-off not given, nearly all actives have AC50 up to about 37 µM;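 note: cells exposed to compound for 48 hours before readout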); details: CellTiter-Glo ATP luminescence
[15] = viability loss in pontine glioma line – cell-based, JHH-DIPG-1, MIPE4.0, CellTiter-Glo, qHTS, dose response (AID 1347062; cut-off not given, nearly all actives have AC50 up to about 27 µM); details: JHH-DIPG-1 viability, CellTiter-Glo ATP luminescence
[16] = viability loss in pontine glioma line – cell-based, SU-DIPG-IV, MIPE4.0, CellTiter-Glo, qHTS, dose response (AID 1347063; cut-off not given, nearly all actives have AC50 up to about 30 µM;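 note: compound exposure lasted 48 hours before the viability readout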); details: CellTiter-Glo ATP luminescence
[17] = JHH-DIPG-1 glioma cell viability, MIPE5.0 library, CellTiter-Glo luminescence, qHTS (AID 1347067; cut-off not given, nearly all actives have AC50 up to about 26 µM;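 note: cells exposed to compound for 48 hours before readout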); details: JHH-DIPG-1 glioma viability, CellTiter-Glo ATP luminescence
[18] = growth inhibition of DIPG cells – cell-based, MIPE5.0 library, qHTS (AID 1347068; cut-off not given, nearly all actives have IC50 up to about 30 µM); details: SU-DIPG-XXV viability
[19] = measured here: epithelial PC-3E GFP cell survival
[20] = measured here: mesenchymal TEM4-18 mCherry cell survival
[21] = MELAS cybrid survival, CellTiter-Glo 48 h, stronger effect = higher value
[22] = Rieske KO mouse fibroblast survival, CellTiter-Glo 72 h
[23] = stronger effect = lower value, cell number ratio, induced over uninduced
[24] = measured here: relative caspase fold change +Dox/-Dox
[25] = measured here: total cells with miR-34 induction, stronger effect = lower value
[26] = measured here: total cells without miR-34 induction

COC(=O)Nc1nc2ccc(C(=O)c3cccs3)cc2[nH]1
0.709 and -0.844 and -0.416: z-score [10, 22]
6830: cell count [8]
3.16: SSMD [8]
active: AC50 [3] 148 nM | AC50 [4] 833 nM | AC50 [5] 118 nM | AC50 [6] 3720 nM | viability ([11]; at 0.000305 µM, OCI-P5x cells, with rucaparib 20 µM, 100% = cells with rucaparib alone) 89% | viability ([11]; at 0.000305 µM, OCI-P5x cells, without rucaparib) 84.1% | viability ([11]; at 0.00122 µM, OCI-P5x cells, with rucaparib 20 µM, 100% = cells with rucaparib alone) 88% | viability ([11]; at 0.00122 µM, OCI-P5x cells, without rucaparib) 90.4% | viability ([11]; at 0.00488 µM, OCI-P5x cells, with rucaparib 20 µM, 100% = cells with rucaparib alone) 87.3% | viability ([11]; at 0.00488 µM, OCI-P5x cells, without rucaparib) 58% | viability ([11]; at 0.0195 µM, OCI-C5x cells, with rucaparib 10 µM, 100% = cells with rucaparib alone) 96.1% | viability ([11]; at 0.0195 µM, OCI-C5x cells, without rucaparib) 74% | viability ([11]; at 0.0195 µM, OCI-P5x cells, with rucaparib 20 µM, 100% = cells with rucaparib alone) 68.5% | viability ([11]; at 0.0195 µM, OCI-P5x cells, without rucaparib) 32.7% | viability ([11]; at 0.0781 µM, OCI-C5x cells, with rucaparib 10 µM, 100% = cells with rucaparib alone) 71.2% | viability ([11]; at 0.0781 µM, OCI-C5x cells, without rucaparib) 69.2% | viability ([11]; at 0.0781 µM, OCI-P5x cells, with rucaparib 20 µM, 100% = cells with rucaparib alone) 62.5% | viability ([11]; at 0.0781 µM, OCI-P5x cells, without rucaparib) 35.1% | viability ([11]; at 0.313 µM, OCI-C5x cells, with rucaparib 10 µM, 100% = cells with rucaparib alone) 89% | viability ([11]; at 0.313 µM, OCI-C5x cells, without rucaparib) 97.5% | viability ([11]; at 0.313 µM, OCI-P5x cells, with rucaparib 20 µM, 100% = cells with rucaparib alone) 77.5% | viability ([11]; at 0.313 µM, OCI-P5x cells, without rucaparib) 52.1% | viability ([11]; at 1.25 µM, OCI-C5x cells, with rucaparib 10 µM, 100% = cells with rucaparib alone) 56.8% | viability ([11]; at 1.25 µM, OCI-C5x cells, without rucaparib) 60.1% | viability ([11]; at 1.25 µM, OCI-P5x cells, with rucaparib 20 µM, 100% = cells with rucaparib alone) 67.3% | viability ([11]; at 1.25 µM, OCI-P5x cells, without rucaparib) 48% | viability ([11]; at 5 µM, OCI-C5x cells, with rucaparib 10 µM, 100% = cells with rucaparib alone) 55.3% | viability ([11]; at 5 µM, OCI-C5x cells, without rucaparib) 38.7% | viability ([11]; at 5 µM, OCI-P5x cells, with rucaparib 20 µM, 100% = cells with rucaparib alone) 52.5% | viability ([11]; at 5 µM, OCI-P5x cells, without rucaparib) 14.7%
0.17: normalised cell number [1, 20]
0.15: normalised cell number [1, 19]
inactive: red/green cell ratio (normalised) [1] 1.09 | remaining activity [2] 122% | fold fluorescence [7] 18.7 [at 165.9 µM] | plate-normalised HSF1 focus index [8] 1.2 | outcome [9] | z-score [10, 21] -0.757 and 1.39 and -3.68 | viability ([11]; at 0.000305 µM, OCI-C5x cells, with rucaparib 10 µM, 100% = cells with rucaparib alone) 120% | viability ([11]; at 0.000305 µM, OCI-C5x cells, without rucaparib) 106% | viability ([11]; at 0.00122 µM, OCI-C5x cells, with rucaparib 10 µM, 100% = cells with rucaparib alone) 116% | viability ([11]; at 0.00122 µM, OCI-C5x cells, without rucaparib) 108% | viability ([11]; at 0.00488 µM, OCI-C5x cells, with rucaparib 10 µM, 100% = cells with rucaparib alone) 112% | viability ([11]; at 0.00488 µM, OCI-C5x cells, without rucaparib) 108%

CC(C)(C)CC(C)(C)c1ccc(O)c(Cc2ccc(Cl)cc2Cl)c1
1.02: normalised cell number [1, 19]
0.82: normalised cell number [1, 20]
inactive: red/green cell ratio (normalised) [1] 0.81

CCCCCCCCCCCCCCCCCCOCC(O)CO (stereo not given)
0.96: normalised cell number [1, 19] | normalised cell number [1, 20]
inactive: red/green cell ratio (normalised) [1] 1

Cc1[nH]cnc1CN1CCc2c(c3ccccc3n2C)C1=O
inactive: mean signal [12] 241 | fold change [13, 23] 0.98 | z-score [10, 21] 0.685
0.531: z-score [10, 22]
1.07: fold change [13, 24]
9940: cell count [13, 26]
9740: cell count [13, 25]

CC1=NN(c2ccccc2)C(=O)C1
5320 and 7500 and 8540: cell count [13, 25]
5390 and 8010 and 9190: cell count [13, 26]
1.01: normalised cell number [1, 20]
0.941 and 1.18 and 0.593: fold change [13, 24]
inactive: red/green cell ratio (normalised) [1] 0.88 | remaining activity [2] 85.6% | outcome [3] | outcome [14] | outcome [15] | outcome [16] | outcome [4] | outcome [5] | outcome [6] | outcome [17] | outcome [18] | fold change [13, 23] 0.988 and 0.936 and 0.929 | fold fluorescence [7] 4.15 [at 287 µM] | z-score [10, 21] -0.423
0.67: z-score [10, 22]
1.15: normalised cell number [1, 19]
